{
  "source": "PubChem BioAssay",
  "key": {"[1]": {"molecular_target": "ATP-dependent translocase ABCB1 (Homo sapiens) (UniProt P08183)", "sequence (P08183 whole entry, looked up)": "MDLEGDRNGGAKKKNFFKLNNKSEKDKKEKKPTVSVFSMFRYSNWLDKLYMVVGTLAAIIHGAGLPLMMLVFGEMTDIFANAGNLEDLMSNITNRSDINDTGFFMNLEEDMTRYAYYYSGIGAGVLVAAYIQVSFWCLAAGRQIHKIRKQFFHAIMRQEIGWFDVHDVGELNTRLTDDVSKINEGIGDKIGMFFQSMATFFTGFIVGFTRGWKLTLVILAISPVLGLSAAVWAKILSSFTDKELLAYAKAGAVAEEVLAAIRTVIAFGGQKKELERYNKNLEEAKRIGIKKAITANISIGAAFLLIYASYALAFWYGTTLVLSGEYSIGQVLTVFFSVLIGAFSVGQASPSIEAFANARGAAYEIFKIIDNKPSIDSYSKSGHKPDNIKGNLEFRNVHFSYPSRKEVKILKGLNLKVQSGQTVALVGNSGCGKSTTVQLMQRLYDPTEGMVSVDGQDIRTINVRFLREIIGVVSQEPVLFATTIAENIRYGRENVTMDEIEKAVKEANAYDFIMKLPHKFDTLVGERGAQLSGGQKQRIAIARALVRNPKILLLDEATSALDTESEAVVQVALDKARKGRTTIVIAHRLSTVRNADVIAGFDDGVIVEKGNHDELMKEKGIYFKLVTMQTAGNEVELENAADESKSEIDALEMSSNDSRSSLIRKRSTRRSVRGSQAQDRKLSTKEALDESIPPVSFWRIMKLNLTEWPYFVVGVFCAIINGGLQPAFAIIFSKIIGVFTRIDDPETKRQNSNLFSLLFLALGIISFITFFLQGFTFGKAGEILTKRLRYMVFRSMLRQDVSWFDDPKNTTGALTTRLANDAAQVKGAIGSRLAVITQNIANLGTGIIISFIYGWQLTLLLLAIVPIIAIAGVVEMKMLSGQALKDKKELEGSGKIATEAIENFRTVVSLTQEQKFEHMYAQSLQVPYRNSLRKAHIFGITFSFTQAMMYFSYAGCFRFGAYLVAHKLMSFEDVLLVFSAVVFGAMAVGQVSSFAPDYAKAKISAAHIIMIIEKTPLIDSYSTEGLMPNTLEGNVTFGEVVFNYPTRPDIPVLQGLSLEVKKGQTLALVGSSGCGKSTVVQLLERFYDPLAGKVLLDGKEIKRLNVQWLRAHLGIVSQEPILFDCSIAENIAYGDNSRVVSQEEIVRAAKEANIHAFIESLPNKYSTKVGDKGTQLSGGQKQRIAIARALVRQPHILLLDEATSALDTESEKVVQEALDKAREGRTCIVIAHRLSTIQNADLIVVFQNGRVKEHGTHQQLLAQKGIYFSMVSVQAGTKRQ", "experiment": "MDR1 (ABCB1) efflux transporter inhibition, cell-based (AID 377; in the data active = fluorescence slope change above about 50%)", "conditions": "MDR1-expressing cells, fluorescent substrate accumulation slope; stronger effect = higher value; concentration not given here"}, "[2]": {"experiment": "suppressors of polyQ aggregation in yeast, 75Q-TubU reporter (AID 1593)", "conditions": "Yeast 75Q polyglutamine aggregation reporter"}, "[3]": {"experiment": "rescue of polyQ-huntingtin neuronal dysfunction in worms, whole organism, C. elegans mechanosensory neurons, N-terminal huntingtin (AID 1599)", "conditions": "touch response, stronger effect = higher value"}, "[4]": {"experiment": "inhibitors of mitochondrial cytochrome c release, biochemical, purified mitochondria (AID 1603);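 also: mouse liver mitochondria challenged with calcium chloride; signal normalized to the plate average as 100%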", "conditions": "stronger effect = lower value"}, "[5]": {"experiment": "inhibitors of polyQ protein aggregation (AID 1604)", "conditions": "polyglutamine-induced protein aggregation inhibition assay; stronger effect = higher value; tested at 2.5 µM"}, "[6]": {"experiment": "enhancers of glutamate uptake in motor neurons, MN-1 cell line (AID 1612);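 also: tested at 1 µM final; 0% = mean of DMSO vehicle wells on each plate; positive means more glutamate uptake than control and negative means less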", "conditions": "MN-1 motor neuron cells, stronger effect = higher value"}, "[7]": {"experiment": "reducers of polyQ inclusions in PC12 cells, cell-based, NGF-treated PC12, GFPQ80 (AID 1614);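 also: lower means fewer inclusions and 0 means no inclusions at all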", "conditions": "PC12 NGF-treated GFP-polyQ80 inclusion reduction"}, "[8]": {"experiment": "suppressors of polyglutamine aggregation in yeast, 75Q-TubH (AID 1616)", "conditions": "S. cerevisiae 75Q-TubH polyglutamine aggregation suppression; stronger effect = higher value"}, "[9]": {"experiment": "hESC survival regulators, cell-based (AID 493140);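 also: cells exposed to compounds for four days before counting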", "conditions": "human embryonic stem cell survival screen; stronger effect = higher value"}, "[10]": {"system": "Hepatitis C virus NS3 helicase", "experiment": "HCV NS3 helicase inhibitors, primary screen, biochemical, fluorescence polarization, LOPAC1280 library (AID 687035; in the data active = inhibition above about 37%)", "conditions": "Purified HCV NS3 helicase, Cy5-dT15 ssDNA binding fluorescence polarization; stronger effect = higher value; concentration not given here"}, "[11]": {"experiment": "modulation of C. elegans fzo-1 (AID 1259413);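 also: fzo-1 mutant C. elegans worms in liquid wells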", "conditions": "C. elegans fzo-1 modulator screen, mean read-out; stronger effect = higher value"}, "[12]": {"system": "Aerobactin synthetase IucA (Klebsiella pneumoniae, hypervirulent)", "experiment": "IucA enzyme inhibition, biochemical, LOPAC library, absorbance readout (AID 1346212);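 also: 100% = no compound wells and 0% = no enzyme wells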", "conditions": "IucA enzyme assay, absorbance (OD) readout; stronger effect = lower value;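 tested at 8 µM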"}, "[13]": {"experiment": "growth inhibition of DIPG glioma cells, dose response, cell-based, SU-DIPG-XIII, MIPE4.0, CellTiter-Glo, qHTS (AID 1347061; cut-off not given, nearly all actives have AC50 up to about 37 µM;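 also: cells exposed to compound for 48 hours before readout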)", "conditions": "SU-DIPG-XIII viability, CellTiter-Glo ATP luminescence"}, "[14]": {"experiment": "SU-DIPG-VI glioma cell viability, MIPE4.0 library, CellTiter-Glo luminescence, qHTS (AID 1347066; cut-off not given, nearly all actives have AC50 up to about 30 µM;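 also: cells exposed to compound for 48 hours before readout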)", "conditions": "CellTiter-Glo ATP luminescence"}, "[15]": {"system": "Aerobactin synthetase IucA (Klebsiella pneumoniae)", "experiment": "IucA aerobactin synthetase inhibitors, biochemical, Tocris library, absorbance (AID 1345561);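 also: 100% = enzyme without compound and 0% = no enzyme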", "conditions": "purified IucA enzyme assay, absorbance (OD) read-out; stronger effect = lower value;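 tested at 8 µM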"}, "[16]": {"experiment": "phospholipid biosynthesis inhibitors in animal cells, primary screen, cell-based, LOPAC library, screen 4 (AID 1347384)", "conditions": "phospholipid biosynthesis inhibition screen, at 10 µM"}, "[17]": {"experiment": "growth inhibition of DIPG glioma cells, dose response, cell-based, SU-DIPG-XVII, MIPE5.0, CellTiter-Glo, qHTS (AID 1347060; cut-off not given, nearly all actives have AC50 up to about 26 µM;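 as to AC50: cells exposed to compound for 48 hours before viability readout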)", "conditions": "SU-DIPG-XVII viability, CellTiter-Glo ATP luminescence"}, "[18]": {"experiment": "growth inhibition of DIPG glioma cells, dose response, cell-based, SU-DIPG-IV, MIPE4.0, CellTiter-Glo, qHTS (AID 1347063; cut-off not given, nearly all actives have AC50 up to about 30 µM;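 also: compound exposure lasted 48 hours before the viability readout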)", "conditions": "SU-DIPG-IV viability, CellTiter-Glo ATP luminescence"}, "[19]": {"experiment": "SU-DIPG-XXV glioma cell viability, MIPE5.0 library, qHTS (AID 1347068; cut-off not given, nearly all actives have IC50 up to about 30 µM)"}, "[20]": {"experiment": "modifiers of HSF1 nuclear foci, imaging, Selleck Cancer Library (AID 1347162; in the data active = plate-normalised HSF1 focus index below about 0.46)", "conditions": "human cells, at 10 µM; SSMD: measured here: HSF1 foci SSMD mean; cell count: measured here: cell number; plate-normalised HSF1 focus index: stronger effect = lower value"}},
  "note": "Values joined by “and” are separate entries in the source; they are usually repeats but may differ in a detail not shown here. Equal values may be shown once. Records with an inconclusive call do not appear. For some assays here: Measured potencies and affinities stand elsewhere. Active and inactive are the calls of the source. Unless noted, no rule for the calls is given here.",
  "data": [
    {"smiles": "CCCC(C)(COC(N)=O)COC(=O)NC(C)C", "note": "(stereo not drawn)", "values": [
      {"measurement": "fluorescence slope change", "setting": "[1]", "value": "52.8% (active)"},
      {"measurement": "score", "setting": "[2]", "value": 1.44},
      {"measurement": "rescue above control", "setting": "[3]", "value": 0.33},
      {"measurement": "cytochrome c release ratio", "setting": "[4]", "value": 0.68},
      {"measurement": "inhibition of aggregation", "setting": "[5]", "value": 85.8, "unit": "%"},
      {"measurement": "glutamate uptake change", "setting": "[6]", "value": 3.53, "unit": "%"},
      {"measurement": "inclusion score", "setting": "[7]", "value": 2},
      {"measurement": "aggregation suppression score", "setting": "[8]", "value": 1.4},
      {"measurement": "survival", "setting": "[9]", "value": "11.2 (inactive)"},
      {"measurement": "inhibition", "setting": "[10]", "value": "-1% (inactive)"},
      {"measurement": "mean signal", "setting": "[11]", "value": "258 (inactive)"},
      {"measurement": "remaining activity", "setting": "[12]", "value": "106% (inactive)"},
      {"measurement": "outcome", "setting": "[13]", "value": "inactive"},
      {"measurement": "outcome", "setting": "[14]", "value": "inactive"}
    ]},
    {"smiles": "O=C(CCCN1CCC2(CC1)C(=O)NCN2c1ccccc1)c1ccc(F)cc1", "values": [
      {"measurement": "fluorescence slope change", "setting": "[1]", "value": "202% (active)"},
      {"measurement": "score", "setting": "[2]", "value": 1.06},
      {"measurement": "rescue above control", "setting": "[3]", "value": 4.9},
      {"measurement": "cytochrome c release ratio", "setting": "[4]", "value": 1.21},
      {"measurement": "inhibition of aggregation", "setting": "[5]", "value": 87, "unit": "%"},
      {"measurement": "glutamate uptake change", "setting": "[6]", "value": -22.8, "unit": "%"},
      {"measurement": "inclusion score", "setting": "[7]", "value": 2},
      {"measurement": "aggregation suppression score", "setting": "[8]", "value": 1.1},
      {"measurement": "survival", "setting": "[9]", "value": "7.92 (inactive)"},
      {"measurement": "remaining activity", "setting": "[15]", "value": "101% (inactive)"},
      {"measurement": "remaining activity", "setting": "[12]", "value": "121% (inactive)"},
      {"measurement": "outcome", "setting": "[16]", "value": "inactive"}
    ]},
    {"smiles": "CC(NC(C)(C)C)C(=O)c1cccc(Cl)c1", "note": "(stereo not drawn)", "values": [
      {"measurement": "fluorescence slope change", "setting": "[1]", "value": "106% (active)"},
      {"measurement": "survival", "setting": "[9]", "value": "16.8 (inactive)"},
      {"measurement": "inhibition", "setting": "[10]", "value": "-1% (inactive)"},
      {"measurement": "mean signal", "setting": "[11]", "value": "264 (inactive)"},
      {"measurement": "remaining activity", "setting": "[12]", "value": "118% (inactive)"},
      {"measurement": "outcome", "setting": "[17]", "value": "inactive"},
      {"measurement": "outcome", "setting": "[13]", "value": "inactive"},
      {"measurement": "outcome", "setting": "[18]", "value": "inactive"},
      {"measurement": "outcome", "setting": "[14]", "value": "inactive"},
      {"measurement": "outcome", "setting": "[19]", "value": "inactive"},
      {"measurement": "outcome", "setting": "[16]", "value": "inactive"}
    ]},
    {"smiles": "C=C(C)[C@H]1Cc2c(ccc3c2O[C@@H]2COc4cc(OC)c(OC)cc4[C@@H]2C3=O)O1", "values": [
      {"measurement": "fluorescence slope change", "setting": "[1]", "value": "63.7% (active)"},
      {"measurement": "score", "setting": "[2]", "value": 3.23},
      {"measurement": "rescue above control", "setting": "[3]", "value": 0},
      {"measurement": "cytochrome c release ratio", "setting": "[4]", "value": 1.15},
      {"measurement": "inhibition of aggregation", "setting": "[5]", "value": 33.3, "unit": "%"},
      {"measurement": "glutamate uptake change", "setting": "[6]", "value": -44.7, "unit": "%"},
      {"measurement": "inclusion score", "setting": "[7]", "value": 2},
      {"measurement": "aggregation suppression score", "setting": "[8]", "value": 0.895},
      {"measurement": "inhibition", "setting": "[10]", "value": "-1% (inactive)"},
      {"measurement": "remaining activity", "setting": "[12]", "value": "78.1% (inactive)"},
      {"measurement": "AC50", "setting": "[17]", "value": "1.32 µM (active)"},
      {"measurement": "outcome", "setting": "[13]", "value": "inactive"},
      {"measurement": "outcome", "setting": "[16]", "value": "inactive"}
    ]},
    {"smiles": "CC(C)N(CCC(C(N)=O)(c1ccccc1)c1ccccn1)C(C)C", "note": "(stereo not drawn)", "values": [
      {"measurement": "fluorescence slope change", "setting": "[1]", "value": "52.1% (active)"},
      {"measurement": "score", "setting": "[2]", "value": 1.39},
      {"measurement": "rescue above control", "setting": "[3]", "value": -8.3},
      {"measurement": "cytochrome c release ratio", "setting": "[4]", "value": 1.18},
      {"measurement": "inhibition of aggregation", "setting": "[5]", "value": 70.4, "unit": "%"},
      {"measurement": "glutamate uptake change", "setting": "[6]", "value": 24.3, "unit": "%"},
      {"measurement": "inclusion score", "setting": "[7]", "value": 2},
      {"measurement": "aggregation suppression score", "setting": "[8]", "value": 1.38},
      {"measurement": "survival", "setting": "[9]", "value": "11.6 (inactive)"},
      {"measurement": "inhibition", "setting": "[10]", "value": "0% (inactive) and -1% (inactive)"},
      {"measurement": "mean signal", "setting": "[11]", "value": "254 (inactive)"},
      {"measurement": "remaining activity", "setting": "[12]", "value": "98.9% (inactive) and 93.2% (inactive)"},
      {"measurement": "outcome", "setting": "[16]", "value": "inactive"}
    ]},
    {"smiles": "Clc1ccc(CO/N=C(\\Cn2ccnc2)c2ccc(Cl)cc2Cl)c(Cl)c1", "values": [
      {"measurement": "mean signal", "setting": "[11]", "value": "187 (inactive)"}
    ]},
    {"smiles": "COc1ccc(OC)c(C(O)C(C)N)c1", "note": "(stereo not drawn)", "values": [
      {"measurement": "survival", "setting": "[9]", "value": "3.58 (inactive)"},
      {"measurement": "inhibition", "setting": "[10]", "value": "-2% (inactive)"},
      {"measurement": "remaining activity", "setting": "[12]", "value": "112% (inactive)"},
      {"measurement": "outcome", "setting": "[16]", "value": "inactive"}
    ]},
    {"smiles": "Cc1ncc(CNC(=O)N(CCCl)N=O)c(N)n1", "values": [
      {"measurement": "inhibition", "setting": "[10]", "value": "2% (inactive)"},
      {"measurement": "remaining activity", "setting": "[12]", "value": "113% (inactive)"},
      {"measurement": "outcome", "setting": "[16]", "value": "inactive"}
    ]},
    {"smiles": "O=C(O)c1nn(Cc2ccc(Cl)cc2Cl)c2ccccc12", "values": [
      {"measurement": "inhibition", "setting": "[10]", "value": "-4% (inactive)"},
      {"measurement": "remaining activity", "setting": "[15]", "value": "90.4% (inactive)"},
      {"measurement": "remaining activity", "setting": "[12]", "value": "110% (inactive)"},
      {"measurement": "outcome", "setting": "[17]", "value": "inactive"},
      {"measurement": "outcome", "setting": "[13]", "value": "inactive"},
      {"measurement": "outcome", "setting": "[18]", "value": "inactive"},
      {"measurement": "outcome", "setting": "[14]", "value": "inactive"},
      {"measurement": "outcome", "setting": "[19]", "value": "inactive"},
      {"measurement": "SSMD", "setting": "[20]", "value": 0.502},
      {"measurement": "cell count", "setting": "[20]", "value": 6570},
      {"measurement": "plate-normalised HSF1 focus index", "setting": "[20]", "value": "1.03 (inactive)"},
      {"measurement": "outcome", "setting": "[16]", "value": "inactive"}
    ]}
  ]
}
